This is an account of results in ChEMBL document CHEMBL4513216, “Probing the Open Global Health Chemical Diversity Library for Multistage-Active Starting Points for Next-Generation Antimalarials” (ACS Infect Dis, 2020).

Hit rate of the full screen: of about 69,000 compounds, about 8,600 (12%) showed an effect of 50% or more. The sample as a whole holds a higher share of strong results than the screen did.

This assay concerns Plasmodium berghei. Kind of assay: Screen against P. berghei liver stage (PbLuc), transformed with Luciferase, at 10uM. It is filed as functional, HepG2. Conditions: tested at 10 uM.
On to `Cc1nocc1C(=O)N1CCOC2(COCCN(CC3CC3)C2)C1` (centres undefined), for which the INHIBITION is listed as 1.7%.

As to `COc1cccc(CN2CCC(c3cc(O)nc(C)n3)C2)c1` (centres undefined), the INHIBITION worked out at 47.8%.

As for `COCCN1CCC(c2nc3ccc(NC4CCC4)cn3n2)CC1`, the INHIBITION is given as 57.5%.

As for `COc1ccccc1[C@@H]1CN(Cc2ccc3nsnc3c2)C[C@H]1C(=O)O`, the INHIBITION is given as 68.2%.

For `Cc1ncc2c(n1)CN(CCCc1ccccc1)CC2`, the INHIBITION was determined as -21.8%.

For the compound `Cn1ccnc1CN1CCC2(CC(=O)N(c3cncnc3)C2)C1` (centres undefined), the INHIBITION came to 33.5%.

Regarding `CN1CCN(C(=O)[C@@H]2C[C@@H]3CCN(c4cccc(F)c4)C[C@H]3O2)CC1`, the INHIBITION worked out at 23.3%.

For `CN(C)CCN1CC[C@@H]2O[C@@H](COCC(=O)N3CCCC3)CC[C@@H]21`, the INHIBITION stood at 29%.

In the case of `Cc1ccc(CN2CC3(CCN(C(=O)c4cccnc4)C3)C2)o1`, the INHIBITION is recorded as 71.1%.

For the compound `CCS(=O)(=O)N1CCC2(CC1)CC(CC(=O)NC1CC1)c1ccccc12` (centres undefined), the INHIBITION amounted to -5.22%.

As to `Cc1cc(Br)c(O)c(C(=O)N2CCC(CN3CCCCCC3)CC2)c1`, the INHIBITION is 28.1%.

As for `COCCCC1(C(=O)O)CCCN(C(=O)c2ccc(C(C)C)[nH]c2=O)C1` (centres undefined), the INHIBITION is on record as 30.4%.

In the case of `Cc1ccc(C)c(CS(=O)(=O)CC(=O)NCCCOC(C)C)c1`, the INHIBITION was -2.19%.

For `Cn1cccc1C(=O)NC[C@H]1C[C@@H]2CN(C(=O)c3ccco3)C[C@@H]2O1`, the INHIBITION is on record as 7.7%.

With `CS(=O)(=O)c1ccc(C(=O)N2CCCC(n3cncn3)C2)o1` (centres undefined), the INHIBITION worked out at 21.8%.

For the compound `CN(Cc1ccc(N2CCCCC2)cc1)Cc1noc(C(C)(C)C)n1`, the INHIBITION is 78.5%.

Regarding `Cc1ccc(CN2CCOC3(COCCN(S(C)(=O)=O)C3)C2)s1` (centres undefined), the INHIBITION is 11.4%.

With `Cc1cc(C(=O)N2CCC3(CCC(=O)N(CC(N)=O)C3)CC2)ccc1O`, the INHIBITION was -64.3%.

Take `CC(=O)N1[C@H](CN(C)C)C[C@@H]2CN(C(=O)c3ccsc3)CC[C@@H]21`: the INHIBITION is reported as -24.5%.

Take `COCCOc1ccc(CNCC2CNc3cc(C)nn3C2)cn1` (centres undefined): the INHIBITION is 25.995%.

For the compound `CC(=O)N1CCCC1c1cccc(NCc2ccccc2F)n1` (centres undefined), the INHIBITION was found to be 64.1%.

Take `CCN1Cc2c(C(=O)NC(C)C)ncn2-c2ccccc2S1(=O)=O`: the INHIBITION is on record as 31.1%.

As to `CCc1noc(CS(=O)(=O)CC=C(C)C)n1`, the INHIBITION came to 21.9%.

On to `Cc1cc(N2CCC(Cc3ccccc3)CC2)nc(-c2ccncc2)n1`, for which the INHIBITION is given as 71.3%.

As to `O=C1N(CCc2ccccc2)CCCC12CCN(C(CO)CO)C2` (centres undefined), the INHIBITION was -33.9%.

For `O=c1[nH]c2ncccc2n1C1CCNCC1`, the INHIBITION came to -6.18%.

For `Cc1occc1C(=O)N1CCC(C(O)c2ccc(Cl)cc2)CC1` (centres undefined), the INHIBITION is listed as -49.3%.

On to `CCn1cc(CN2CCc3nc(-c4ccccn4)nc(O)c3C2)cn1`, for which the INHIBITION is on record as 1.5%.

With `O=C(c1ccc2ccccc2n1)N1CCC2(CCN2c2ncccn2)C1` (centres undefined), the INHIBITION worked out at -47%.

As to `CC(C)CN1CC2(CCN(C(=O)c3cn4cccnc4n3)CC2)CC1=O`, the INHIBITION is -13.6%.

Regarding `CSCCC(NC(N)=O)C(=O)Nc1ccc(-n2cccn2)nc1` (centres undefined), the INHIBITION is 1.79%.

`Cc1nn(C)cc1-c1cc(C(F)F)nc2sc(C(N)=O)c(N)c12`: the INHIBITION is 1.86%.

As for `COCCC(=O)N1CCC2(COCc3cnc(N4CCOCC4)nc32)C1` (centres undefined), the INHIBITION is listed as 34.7%.

For the compound `O=C(c1cnc(C2CC2)s1)N1CCCC1Cn1cccn1` (centres undefined), the INHIBITION worked out at 8.64%.

Take `N#Cc1cccc(Cl)c1NC1CCN(CC(N)=O)CC1`: the INHIBITION is given as 13.2%.

For `Cc1cc(C)c(CNC(=O)NCCNc2ccccn2)c(=O)[nH]1`, the INHIBITION turned out to be 46.1%.

As for `CCc1cc(C(=O)N2CCCC2c2nc(O)cc(CC)n2)on1` (centres undefined), the INHIBITION is given as 1.11%.

For the compound `Cc1cc(NC(=O)CN2CCC(N3CCNC3=O)CC2)on1`, the INHIBITION is on record as -71.2%.

Regarding `CCCn1cc(Cl)c(C(=O)N2C[C@@H](O)[C@H](Oc3ccccc3)C2)n1`, the INHIBITION was -10.55%.

As to `CC(NC(=O)CCOc1cccc(F)c1)c1nnc2n1CCC2` (centres undefined), the INHIBITION was 33.7%.

With `Cn1c(CN2CCN(c3cccnc3)CC2)cc2ccccc21`, the INHIBITION is reported as 27.4%.

With `O=C(c1cc(C2CC2)nc2onc(-c3ccccc3)c12)N1CC[C@H](O)C1`, the INHIBITION is 28.5%.

`OC(CNCCn1cccn1)c1cccc(Br)c1` (centres undefined): the INHIBITION was determined as 11.2%.

As for `Cc1noc(C2CCN(C(=O)c3cc(Cl)c(Cl)n3C)CC2)n1`, the INHIBITION is on record as 16.6%.

On to `Cc1ccccc1C(=O)N1CC(C(=O)NCC2CC2)C2(CCOCC2)C1` (centres undefined), for which the INHIBITION was -41.4%.

In the case of `Cc1cc(C(NC(=O)CNS(C)(=O)=O)C(C)C)c(C)s1` (centres undefined), the INHIBITION came to 22.3%.

Turning to `N[C@@H](Cc1c[nH]cn1)C(=O)N1CCC(Oc2ccc(Cl)cc2)CC1`, the INHIBITION is recorded as 43.9%.

`CCN(CCn1cccn1)Cc1nc(-c2ccc(F)cc2)oc1C`: the INHIBITION was determined as 62.4%.

Consider `CCNc1ncc(C(=O)NCCc2csc(CSC)n2)cn1`, for which the INHIBITION is recorded as 51.8%.

For `Fc1cccc(CN2CCC3(CCCN3c3ncccn3)CC2)c1`, the INHIBITION is given as 42.4%.

As to `CNC(=O)c1cccnc1NCCOc1ccccc1`, the INHIBITION is -81.6%.

With `N#CC1(C(=O)N2CCOC(c3ccc(Cl)cc3)C2)CCCC1` (centres undefined), the INHIBITION is recorded as 57.1%.

Consider `O=C([C@@H]1C[C@@H]2CCN(Cc3ccoc3)C[C@H]2O1)N1CCCC1`, for which the INHIBITION was 26.7%.

For `Cc1ccc(-c2nc(CNCCn3cccn3)cs2)o1`, the INHIBITION was 10.8%.
